SMILES strings stand for the structures. In all, about 200,000 compounds went through this assay and about 18,000 (9%) were called active. This is one part of a sample in which actives are shown more often than they occur. Unmarked numbers belong to inactive results. Cut-off read from the data, not from the text of the source: active = inhibition above about 50%; inactive = the rest.

A short description of the experiment: Leishmania major promastigote growth inhibition, primary screen (AID 1063).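 Note: promastigotes grown with compound for 44 hours at 28 °C.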 The note with it: Leishmania major promastigotes, resazurin fluorescence viability; at 10 µM; stronger effect = higher value. In general terms: Alamar Blue is a resazurin reagent that responds to reducing activity.
In general, inhibition refers to the relative decrease from the control value, in per cent. Consider `COC(=O)c1ccc(NCC(=O)N2CCCCCC2)cc1`, for which the inhibition is -4.15%.

`CCOC(=O)C1CCN(S(=O)(=O)c2cc(F)ccc2OC)CC1`: the inhibition is 6.21%.

With `Clc1cccc(CN2COc3c(cc(Cl)c4cccnc34)C2)c1`, the inhibition was 101% (active).

Take `O=C(Cn1c(COc2ccccc2)nc2ccccc21)Nc1cc(Cl)c(Cl)cc1Cl`: the inhibition is 94.1% (active).

With `CCc1c(SCCC(=O)O)nc2ccccc2c1C`, the inhibition is -1.78%.

Turning to `O=C(CC1CCCCC1)NCc1ccco1`, the inhibition was -0.08%.

As to `CCCCC(=O)NNC(=S)NC(=O)C(c1ccccc1)c1ccccc1`, the inhibition is 22.8%.

`CCc1nnc(NS(=O)(=O)c2ccc(NC(=S)NC(=O)c3cccs3)cc2)s1`: the inhibition was -1.21%.

As to `COc1ccc(-c2nn3c(-c4ccccc4)nnc3s2)cc1OC`, the inhibition was 3.79%.

For the compound `COc1ccccc1Nc1nc(N)nc(CN(C)C2CCCCC2)n1`, the inhibition is 0.98%.

With `CC(C(=O)NCC1CCCCC1)N(C)Cc1cccc(Cl)c1` (stereo not drawn), the inhibition was -1.13%.

With `COc1ccc(NS(=O)(=O)c2cc(NC(=O)CC(=O)c3ccc([N+](=O)[O-])cc3)ccc2C)cc1`, the inhibition is 68.3% (active).

With `Cn1cc(-c2ccccc2)cc(C#N)c1=O`, the inhibition is -20%.

Consider `CC(C)(C)C(=O)/C(C#N)=C/c1ccc(O)cc1`, for which the inhibition was -4.15%.

As for `O=C(O)c1ccc2c3c(cccc13)C(=O)N(OS(=O)(=O)c1ccccc1)C2=O`, the inhibition was -8.08%.

Turning to `CCO/C=C1\C(=O)N(c2ccc(OCC)cc2)C(=O)c2ccccc21`, the inhibition is 0.41%.

Consider `CCc1c(C)nc2cc(C)[nH]n2c1=O`, for which the inhibition is 65% (active).

For the compound `CC(C)OC(=O)CN1C(=O)C(=O)c2ccccc21`, the inhibition was 88% (active).

Turning to `Cc1ccc(CN2CCN(/N=C/c3cccnc3)CC2)c(C)c1`, the inhibition was 13.4%.

Regarding `CC(C)Oc1ccccc1C(=O)NC(CO)C(=O)O` (stereo not drawn), the inhibition is -2.66%.

Regarding `NC(=O)Cn1nc([N+](=O)[O-])nc1Oc1ccc(Br)cc1`, the inhibition was 33.2%.

Take `O=C(Nc1ccc2oc(-c3ccc4ccccc4c3)nc2c1)c1cccs1`: the inhibition is -1.1%.

Consider `CN(C)S(=O)(=O)c1cccc(C(=O)Nc2cccnc2)c1`, for which the inhibition was -3.68%.

For the compound `CC(=O)Nc1ccc(S(=O)(=O)N(C)c2ccc(OCC(=O)OCC(=O)N3CCCCC3)cc2)cc1`, the inhibition is -6.69%.

For `CC1CC2=C(CC1/C=N/NC(N)=S)C(C)(C)CCC2` (stereo not drawn), the inhibition was 100% (active).

As for `Cc1cnc(C(=O)N2CCCC(C(=O)c3ccc(C(F)(F)F)cc3)C2)cn1` (stereo not drawn), the inhibition was 3.62%.

`O=C(Cc1cccc2ccccc12)Nc1ccc2oc(-c3ccccc3)nc2c1`: the inhibition was 40.6%.

Regarding `O=C(CNC(=O)c1cc(=O)[nH]c2ccccc12)Nc1ccc(F)c(F)c1`, the inhibition is 2%.

In the case of `Cc1cc(/C=C2/C(=N)N3C(=NC2=O)SN=C3S(C)(=O)=O)c(C)n1-c1ccccc1`, the inhibition was 3.11%.

Turning to `O=c1cnnc(Nc2ccccc2F)[nH]1`, the inhibition was -2.35%.

Consider `Cc1cc(C)c([N+](=O)[O-])cc1-c1ccc(/C=N/NC(=O)c2nonc2N)o1`, for which the inhibition was 14.1%.

Turning to `COc1ccc(Cl)cc1C(=O)NCC#N`, the inhibition is -4%.

For `CCOc1cc(NC(=S)NCc2ccco2)c(OCC)cc1NC(=O)c1ccco1`, the inhibition is -3.82%.

Take `CC(C)(C)n1ncc2c(=O)n(Cc3ccc(Cl)cc3)cnc21`: the inhibition is 0.21%.

For the compound `O=C(Nn1c(-c2ccccc2)nc2ccccc2c1=O)c1ccc([N+](=O)[O-])cc1`, the inhibition is -4.12%.

Turning to `O=C(/C=C/c1cn(-c2ccccc2)nc1-c1ccc2c(c1)OCCO2)NCCCN1CCOCC1`, the inhibition was 41.1%.

`COc1ccc(CCNC2=C(Cl)C(=O)N(Cc3ccccc3)C2=O)cc1OC`: the inhibition is 8.4%.

Consider `CN(C)c1ccc(CNC2C3CC4CC(C3)CC2C4)cc1` (stereo not drawn), for which the inhibition was 75.6% (active).

As to `Cc1nn(-c2ccccc2)c(C)c1NC(=O)COc1ccc(Cl)cc1Cl`, the inhibition is 43.4%.

With `CCc1c(O)cc2n(c1=O)-c1ccccc1C2(C)C`, the inhibition is 51.1% (active).

Consider `COc1ccc(C2CC(c3cccs3)=NN2C(=O)CSc2nncs2)cc1OC` (stereo not drawn), for which the inhibition is 8.19%.

`CCN(CC)c1ccc(C(=O)c2cnc(/N=C/N(C)C)s2)cc1`: the inhibition was 0.96%.

As to `COc1ccccc1NC(=O)COC(=O)Cc1ccc(S(=O)(=O)N2CCCCC2)s1`, the inhibition is 6.48%.

In the case of `Cc1nc2ccccn2c1C(=O)NN=C1CCN(C)CC1`, the inhibition was 35.4%.

For the compound `O=C(COc1ccc(S(=O)(=O)N2CCCCC2)cc1)NCc1ccccn1`, the inhibition is -4.35%.

Consider `O=C(CCCn1c(=O)c2sccc2n(CC(=O)NCC2CCCO2)c1=O)NCc1ccco1` (stereo not drawn), for which the inhibition is -8.29%.

With `CC(=O)c1ccc(N=C2SCCCN2C(=O)C2CCCCC2)cc1`, the inhibition was 85.8% (active).

On to `CCC(O)CNc1nc(-n2nc(C)cc2C)nc2sc3c(c12)CC(C)(C)OC3` (stereo not drawn), for which the inhibition is 9.97%.

Turning to `Cc1ccc(C(=O)Cn2cccn2)cc1`, the inhibition was -1.93%.

`S=C(Nc1ccc(Br)cc1Cl)NC1CCN(Cc2ccccc2)CC1`: the inhibition was 90.3% (active).

`CCSC1=NCCN1C(=O)c1ccc(S(=O)(=O)N(CC)CC)cc1`: the inhibition was 2.69%.

For `Cc1ccc(C(=O)Nc2cccc3ncccc23)cc1[N+](=O)[O-]`, the inhibition is 0.51%.

Consider `O=C(Nc1cccc2ncccc12)C(Cl)(Cl)Cl`, for which the inhibition is -0.02%.

Turning to `O=[N+]([O-])c1ccc(N2CCNCC2)cc1NCc1cccnc1`, the inhibition was -1.11%.

For `CN1CCN(CC(=O)C23CC4CC(CC(C4)C2)C3)CC1`, the inhibition was 88.5% (active).

`Cc1cc(C)cc(NC(=O)N2CCCCCCC2)c1`: the inhibition was 9.55%.

Regarding `COc1ccc(C2SCCN2S(=O)(=O)c2ccccc2)cc1OC` (stereo not drawn), the inhibition is 22.3%.

Regarding `CCCCCCC(=O)Nc1nc(C)c(-c2csc(Nc3cccc(OC)c3)n2)s1`, the inhibition was 56.1% (active).

For the compound `CCc1cccc(NC(=O)CCC(=O)O)c1`, the inhibition is 52.3% (active).

Regarding `COc1cc(SC#N)ccc1N=Cc1c(C)[nH]n(-c2ccc(C)cc2)c1=O`, the inhibition is 100% (active).

Consider `CC(=O)c1cc(C#N)c(N2CCCCC2)nc1C`, for which the inhibition is -3.09%.

Regarding `Cc1ccccc1Nc1nc(N)nc(CN2CCN(c3ccccn3)CC2)n1`, the inhibition is 0.34%.

For the compound `CCOC(=O)CCCNC(=O)COC(=O)/C=C/c1ccc2c(c1)OCO2`, the inhibition was -1.67%.
